Sampled rows, rich in hits. Any-hit rate of the full collection: about 0.98%.
Mtb bLac sens: beta-lactam sensitization of Mtb H37Rv, H37Rv. M. tuberculosis H37Rv growth with meropenem, percent inhibition. inhibition, % at 25 µM. 330,000 compounds, 0.27% hits. AID 434955, 2010; call rule not given here;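 note: growth measured after seven days incubation then overnight dye step; 0% = bacteria only wells and 100% = bacteria with antibiotic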
FadD28 binding: inhibitors of FadD28 bisubstrate probe binding, primary screen, biochemical, fluorescence polarization, single point | inhibition, % at 12.5 µM | 360,000 compounds, 0.22% hits; in the data active = inhibition above about 8.5%, passing the limit was not always enough
PfHsp40 rescue: rescue of yeast from PfHsp40 toxicity, primary screen, S. cerevisiae, ATP luminescence | S. cerevisiae expressing PfHsp40, growth rescue | growth rescue, % at 12.5 µM | 340,000 compounds, 0.68% hits; in the data active = growth rescue above about 28%, passing the limit was not always enough;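 note: yeast W303a lacking pdr1 and pdr3 grown in galactose medium; growth measured after three days at 30 °C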
Rv3671c inh: Rv3671c serine protease inhibitors, primary screen, biochemical, fluorescence polarization, M. tuberculosis H37Rv. P9WHR9. inhibition, % at 5.96 µM. 320,000 compounds, 0.048% hits; in the data active = inhibition above about 38%;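 note: extracellular domain of Rv3671c used as enzyme; 0% = enzyme with DMSO and 100% = no enzyme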
Target sequence (P9WHR9 whole entry, looked up, the tested form may be a part): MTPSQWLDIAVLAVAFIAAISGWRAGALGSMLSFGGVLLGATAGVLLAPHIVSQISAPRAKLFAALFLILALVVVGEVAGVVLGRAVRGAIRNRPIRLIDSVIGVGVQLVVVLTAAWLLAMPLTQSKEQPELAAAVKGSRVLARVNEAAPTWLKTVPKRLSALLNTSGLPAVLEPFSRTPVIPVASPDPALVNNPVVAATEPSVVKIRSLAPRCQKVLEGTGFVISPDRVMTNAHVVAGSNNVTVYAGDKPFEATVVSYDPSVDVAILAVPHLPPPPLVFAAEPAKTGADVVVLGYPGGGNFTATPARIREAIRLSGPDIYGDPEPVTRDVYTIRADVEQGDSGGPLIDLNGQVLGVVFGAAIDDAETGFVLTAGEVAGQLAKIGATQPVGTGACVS
Mtb UGM inh: M. tuberculosis UGM enzyme inhibitors, primary screen, biochemical, fluorescence polarization, single point. AID 504406, 2011. UDP-galactopyranose mutase (Mycobacterium tuberculosis (strain ATCC 25618 / H37Rv)), …. inhibition, % at 10 µM. purified UGM, fluorescence polarization probe displacement. 320,000 compounds, 0.06% hits; in the data active = inhibition above about 10%, passing the limit was not always enough
Y pestis TopoI: Yersinia pestis topoisomerase I inhibitors, primary screen, biochemical, cleavage product accumulation, plate reader, single point | Y. pestis Topo-I cleavage product accumulation | activity, % at 10 µM | 360,000 compounds, 0.064% hits; in the data active = activity above about 50%, passing the limit was not always enough
* = called active by the depositor; . = no result shown.

SMILES | Mtb bLac sens | FadD28 binding | PfHsp40 rescue | Rv3671c inh | Mtb UGM inh | Y pestis TopoI
COc1cccc(CNC(=O)COc2ccc(C(=O)c3ccccc3)cc2)c1 | -1 | -2 | 499* | -7 | -3 | 41
O=C(c1cc2ccccc2o1)N1CCN(c2ccccc2Cl)CC1 | 6 | 2 | 187* | -2 | 2 | 6
COc1ccccc1Cc1c(-c2ccc(Cl)cc2)nc2ccc(Br)cn12 | . | -8 | . | . | . | .
CCCNC(=O)c1ccc2c(=O)c(O)c(C)[nH]c2c1 | -8 | -4 | 1 | 22 | 1 | -8
CCCCNC(=O)C1(C)CCN1C(=O)c1cc2ccccc2s1 (configuration not stated) | . | 0 | . | . | . | 6
CCN(c1ccccc1)S(=O)(=O)c1ccc(C(=O)Nc2nnc(CSC)o2)cc1 | 48 | -4 | 40* | -8 | -2 | -10
CCc1nc2ccccc2n1CC1CC1(Cl)Cl (configuration not stated) | -4 | -1 | 56* | 4 | 1 | 3
Cc1cc(C)c(S(=O)(=O)Nc2ccc(C(=O)O)cc2)cc1S(=O)(=O)Nc1ccc(C(=O)O)cc1 | 5 | -3 | 2 | -6 | 11* | 0
COc1cc2c(cc1OC)C1=NC(=O)CN1C(SCc1ccc(C)cc1)=N2 | 2 | -4 | 0 | -2 | -1 | 82*
Oc1ccc(N=Nc2ccccc2)o1 | 58 | -3 | 288* | -2 | 0 | -3
CC(=O)N1CCN(S(=O)(=O)c2cccc(C(=O)NNC(=O)Cn3nc(C)cc3C)c2)CC1 | -2 | . | 0 | 6 | 10* | -2
CCOC(=O)c1ccc(NC(=O)CCc2nc(-c3ccccc3Cl)no2)cc1 | 98 | -3 | 34* | -18 | 1 | 1
COc1cc(/C=C/C(=O)Nc2ccc(S(=O)(=O)Nc3onc(C)c3C)cc2)cc(OC)c1OC | . | 3 | 0 | . | . | 0
Cc1n[nH]c2ccc([N+](=O)[O-])cc2c1=O | . | -4 | . | . | . | 4
Cc1csc(CN(C)C(=O)CC2C(=O)NCCN2Cc2ccc(F)c(F)c2)n1 (configuration not stated) | 3 | 0 | 0 | -2 | 1 | -3
CCN(CC)S(=O)(=O)c1ccc(N2CC(C(=O)NCc3ccco3)CC2=O)cc1 (configuration not stated) | . | 0 | . | . | . | 4
Cc1nn(CCC(N)=S)c2nc(-c3cccs3)cc(C(F)(F)F)c12 | 7 | -5 | 223* | 0 | -2 | 30
C/C(=N/Nc1ccc(C(=O)O)cc1)c1ccc2c(c1)Nc1ccccc1S2 | . | 20* | 5 | . | . | -14
Cc1cccc(OCC(=O)N/N=C\c2cn(C)c3ccccc23)c1 | 34 | 41* | -1 | -8 | 0 | 38
Cc1ccccc1[C@]1(C)ON(c2ccccc2C(F)(F)F)C1=O | 2 | . | . | 7 | 1 | .
O=C(C1CCCCC1)N1C[C@@H](O)[C@H](n2cc(C3CC3)nn2)C[C@@H]1c1ccccc1 | . | -2 | . | . | . | -1
C[C@H]1CN([C@@H](C)CO)C(=O)CCCn2nncc2CO[C@@H]1CN(C)Cc1ccccc1C(F)(F)F | . | 0 | . | . | . | 2
Cc1ccc(O)c(-c2cc(-c3cccc(Br)c3)n[nH]2)c1 | 96 | -18 | 119* | -13 | -2 | -26
CCCCn1nc(-c2ccccc2)c2nc3ccccc3nc21 | 3 | . | . | -8 | 29* | .
COc1cc2ccccc2nn1 | 5 | -3 | 0 | 2 | 1 | -5
SMILES | Mtb bLac sens | FadD28 binding | PfHsp40 rescue | Rv3671c inh | Mtb UGM inh | Y pestis TopoI
O=C(O)c1cccc(-n2cccc2/C=C/[N+](=O)[O-])c1 | -6 | 13* | 0 | 11 | 1 | -12
Cc1c(-c2ccc(OCCN3CCOCC3)cc2)c(=O)oc2ccc3ccccc3c12 | . | -3 | . | . | . | 8
CCc1cccc2c(C(=O)CN3C(=O)C(=O)N(C4CCCC4)C3=O)c[nH]c12 | -3 | 14* | 0 | 5 | 1 | -19
O=C(C1CC(=O)N(C2CCCCC2)C1)N1CCc2ccccc21 (configuration not stated) | 5 | 0 | 61* | -11 | 0 | 5
CN(C)CCOc1ccc2c(c1)C(=O)C(=Cc1ncc([N+](=O)[O-])n1C)C2 | . | 0 | . | . | . | -9
O=C(C/C=N\O)Nc1ccc(Oc2ccccc2)cc1 | -2 | -3 | 46* | 5 | -2 | 16

From PubChem BioAssay
